Inconclusive results are not listed. A number with no mark means an inactive call. The source made the active and inactive calls. The call rests on the fitted dose curve; in most records, active means well fitted curve in the direction sought with a large enough effect; inconclusive means small, poorly fitted or top-dose-only effect, or another doubt; inactive means no such curve, though single readings can be large; an effect the other way counts as inactive or inconclusive.
Assay: Cell Proliferation Assay against the TMD8 Cell Line (Caspase readout at 16 hrs) (AID 651712); further: potency means the concentration at half of the fitted maximal effect
Settings: TMD8 lymphoma cells, caspase activation luminescence; series mostly up to 46.1 µM; caspase activation: at the top concentration
Summary of the method: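 16 h, 37 °C, TMD8 (500 cells/well), RPMI/5% FBS no phenol red; Caspase-Glo 3/7, 15 min RT, luminescence; %act: DMSO 0, bortezomib 9.2 uM final 100.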

Row | SMILES | caspase activation | Potency
1 | C[C@@H]1C[C@H]2[C@@H]3CCC4=CC(=O)C=C[C@]4(C)C3(F)[C@@H](O)C[C@]2(C)[C@@]1(O)C(=O)CO (some centres not stated) | 15.7% | –
2 | COc1ccccc1[C@H](c1cccc2ccccc12)[C@@](C)(C#N)C(=O)N1CCC(c2cccc(C(F)(F)F)c2)CC1 | 3% | –
3 | COc1ccc2c3n(c(=NC(=O)c4cccnc4)nc2c1OC)CCN3 | 27.2% | –
4 | Cc1csc(NC(=O)c2sc3nc4c(c(C(F)(F)F)c3c2N)CCC4)n1 | -1.26% | –
5 | CNC(=O)c1ccccc1Sc1ccc2c(/C=C/c3ccccn3)n[nH]c2c1 | 2.56% | –
6 | Cc1cc2c(C(C)C)c(O)c(O)c(C=O)c2c(O)c1-c1c(C)cc2c(C(C)C)c(O)c(O)c(C=O)c2c1O | 13.7% | –
7 | CC(C)(N)C(=O)N[C@H](COCc1ccccc1)C(=O)N1CCC2(CC1)CN(S(C)(=O)=O)c1ccccc12 | 19.9% | –
8 | CC(C)OC(=O)C1=CN(C(=O)c2ccc(F)c(F)c2)CC(C)(C)c2c1[nH]c1ccccc21 | 3.44% | –
9 | CC(c1cc2ccccc2s1)N(O)C(N)=O (configuration not stated) | -0.349% [at 92.2 µM] | –
10 | NC(=O)c1ccc(-c2nc(-c3ccc4c(c3)OCO4)c(-c3ccccn3)[nH]2)cc1 | 13.3% | –
11 | O=C1[C@H](Cc2ccc(O)cc2)N2C(=O)CCN(C(=O)NCc3ccccc3)[C@H]2CN1Cc1cccc2ccccc12 | – | 23.5 µM (active)
12 | CO[C@@H]1[C@H](N(C)C(=O)c2ccccc2)C[C@H]2O[C@]1(C)n1c3ccccc3c3c4c(c5c6ccccc6n2c5c31)C(=O)NC4 | – | 2.09 µM (active)
13 | CC1(C)SCCN(S(=O)(=O)c2ccc(OCC#CCO)cc2)[C@@H]1C(=O)NO | -1.47% | –
14 | CC[C@@H](C)[C@H](NC(=O)[C@H](CC1CCCCC1)NC(=O)c1ccno1)C(=O)N1CCC2(CCc3ccccc32)CC1 | 15.4% | –
15 | O=C(O)[C@@H](c1ccc(OCc2ccc3ccccc3n2)cc1)C1CCCC1 | -10.7% | –
16 | Cc1cc(Nc2nc(N[C@@H](C)c3ncc(F)cn3)ncc2Cl)n[nH]1 | 2.53% | –
17 | CCOC(=O)C1=C[C@@]2(CC)CCCN3CCc4c(n1c1ccccc41)[C@H]32 | 10.7% [at 29.8 µM] | –
18 | CCN(CC)CCCC(C)Nc1nc(C)cc(Nc2ccc3nc(C)cc(N)c3c2)n1 (configuration not stated) | 12.3% | –
19 | CCCc1nn(C)c2c(=O)[nH]c(-c3cc(S(=O)(=O)N4CCN(C)CC4)ccc3OCC)nc12 | -1.58% | –
20 | CN[C@@H](C)C(=O)N[C@H]1CCCC[C@H]2CC[C@@H](C(=O)N[C@@H](c3ccccc3)c3cn(CCCCc4ccc(CCCCn5cc([C@@H](NC(=O)[C@@H]6CC[C@@H]7CCCC[C@H](NC(=O)[C@H](C)NC)C(=O)N76)c6ccccc6)nn5)cc4)nn3)N2C1=O | 17.6% | –
21 | O=c1[nH]c(-c2ccc(C(F)(F)F)cc2)nc2c1CSCC2 | 6.09% | –
22 | Fc1ccc(Cl)cc1-c1nc(Nc2ccncc2)c2nccnc2n1 | 4.49% | –

Assay: Cell Proliferation Assay against the TMD8 Cell Line (Caspase readout at 8 hrs) (AID 651713);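 further: 0% = DMSO and 100% = 9.2 µM bortezomib caspase signal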
Settings: TMD8 lymphoma cells, caspase activation luminescence; series mostly up to 46.1 µM; caspase activation: at the top concentration
Summary of the method: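 Caspase 3/7 activation in ABC DLBCL TMD8 cells is measured by luminescence after an 8 h compound exposure at 37C. Relative light units are scaled between DMSO (0%) and 9.2 uM final bortezomib (100%).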

Row | SMILES | caspase activation
23 | C[C@@H]1C[C@H]2[C@@H]3CCC4=CC(=O)C=C[C@]4(C)C3(F)[C@@H](O)C[C@]2(C)[C@@]1(O)C(=O)CO (some centres not stated) | -8.46%
24 | COc1ccccc1[C@H](c1cccc2ccccc12)[C@@](C)(C#N)C(=O)N1CCC(c2cccc(C(F)(F)F)c2)CC1 | 1.08%
25 | COc1ccc2c3n(c(=NC(=O)c4cccnc4)nc2c1OC)CCN3 | 13.1%
26 | Cc1csc(NC(=O)c2sc3nc4c(c(C(F)(F)F)c3c2N)CCC4)n1 | -26.3%
27 | CNC(=O)c1ccccc1Sc1ccc2c(/C=C/c3ccccn3)n[nH]c2c1 | -37.5%
28 | CC(C)(N)C(=O)N[C@H](COCc1ccccc1)C(=O)N1CCC2(CC1)CN(S(C)(=O)=O)c1ccccc12 | 23.4%
29 | CC(C)OC(=O)C1=CN(C(=O)c2ccc(F)c(F)c2)CC(C)(C)c2c1[nH]c1ccccc21 | -24.1%
30 | CC(c1cc2ccccc2s1)N(O)C(N)=O (configuration not stated) | 19.3% [at 92.2 µM]
31 | NC(=O)c1ccc(-c2nc(-c3ccc4c(c3)OCO4)c(-c3ccccn3)[nH]2)cc1 | 11.7%
32 | O=C1[C@H](Cc2ccc(O)cc2)N2C(=O)CCN(C(=O)NCc3ccccc3)[C@H]2CN1Cc1cccc2ccccc12 | 18.2%
33 | CC1(C)SCCN(S(=O)(=O)c2ccc(OCC#CCO)cc2)[C@@H]1C(=O)NO | 6.72%
34 | CC[C@@H](C)[C@H](NC(=O)[C@H](CC1CCCCC1)NC(=O)c1ccno1)C(=O)N1CCC2(CCc3ccccc32)CC1 | -14%
35 | O=C(O)[C@@H](c1ccc(OCc2ccc3ccccc3n2)cc1)C1CCCC1 | -78.8%
36 | Cc1cc(Nc2nc(N[C@@H](C)c3ncc(F)cn3)ncc2Cl)n[nH]1 | -5.19%
37 | CCOC(=O)C1=C[C@@]2(CC)CCCN3CCc4c(n1c1ccccc41)[C@H]32 | -55% [at 29.8 µM]
38 | CCN(CC)CCCC(C)Nc1nc(C)cc(Nc2ccc3nc(C)cc(N)c3c2)n1 (configuration not stated) | -21.4%
39 | CCCc1nn(C)c2c(=O)[nH]c(-c3cc(S(=O)(=O)N4CCN(C)CC4)ccc3OCC)nc12 | 5.7%
40 | CN[C@@H](C)C(=O)N[C@H]1CCCC[C@H]2CC[C@@H](C(=O)N[C@@H](c3ccccc3)c3cn(CCCCc4ccc(CCCCn5cc([C@@H](NC(=O)[C@@H]6CC[C@@H]7CCCC[C@H](NC(=O)[C@H](C)NC)C(=O)N76)c6ccccc6)nn5)cc4)nn3)N2C1=O | -11.4%
41 | O=c1[nH]c(-c2ccc(C(F)(F)F)cc2)nc2c1CSCC2 | 8.42%
42 | Fc1ccc(Cl)cc1-c1nc(Nc2ccncc2)c2nccnc2n1 | 5.11%

From PubChem BioAssay (NCATS)
